The values below come from ChEMBL document CHEMBL2218924, “A broad activity screen in support of a chemogenomic map for kinase signalling research and drug discovery” (Biochem J, 2013).

A word on the residual activity: it is the signal under treatment as a percentage of the control signal.

For one experiment, the target named is T1, Serine/threonine-protein kinase 17A (Homo sapiens) (UniProt Q9UEE5).
T1 sequence (whole entry): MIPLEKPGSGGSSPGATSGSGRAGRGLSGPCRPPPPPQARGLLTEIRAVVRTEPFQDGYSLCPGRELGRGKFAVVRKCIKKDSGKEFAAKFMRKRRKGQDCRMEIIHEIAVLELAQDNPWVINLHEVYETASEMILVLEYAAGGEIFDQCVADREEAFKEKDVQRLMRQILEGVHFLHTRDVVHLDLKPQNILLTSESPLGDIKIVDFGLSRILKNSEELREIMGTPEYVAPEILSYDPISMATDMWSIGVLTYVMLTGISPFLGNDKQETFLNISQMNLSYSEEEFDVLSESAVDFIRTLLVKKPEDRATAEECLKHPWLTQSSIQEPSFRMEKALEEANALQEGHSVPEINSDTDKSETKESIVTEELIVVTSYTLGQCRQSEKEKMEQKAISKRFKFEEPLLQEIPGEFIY
As to conditions: at 10 µM.
Regarding `COc1cc2c(cc1OC)-c1n[nH]c(Nc3cccc(F)c3)c1C2`, the residual activity came to 53%.
On the same count and under the same terms, the same measure for `O=c1c(-c2ccc(F)cc2)c(-c2ccncc2)[nH]n1-c1ccc(Cl)cc1`: 71%.
The same measure, in the same setting: the same measure for `O=C1Nc2ccccc2/C1=C\c1c(Cl)[nH]c2ccccc12`: 85%; for `Nc1nc(Nc2ccc(S(N)(=O)=O)cc2)nn1C(=O)c1c(F)cccc1F`: 47%.
Same read-out and setting: under `Cc1cc(C)c(/C=C2\C(=O)Nc3ccccc32)[nH]1` stands 3%; under `O=C1NC(=O)C(c2cn(CCCO)c3ncccc23)=C1c1cnccn1`, 67%.
As for `CCOC(=O)c1c(C)[nH]c(/C=C2\C(=O)Nc3ccccc32)c1C`, the residual activity was 75%.
Same read-out and setting: the same measure for `CC(C)(C)c1nc2c3ccc(F)cc3c3c(=O)[nH]ccc3c2[nH]1`: 0%.
On to `NC(=O)Nc1sc(-c2ccc(F)cc2)cc1C(N)=O`, for which the residual activity is 39%.
The same measure, in the same setting: under `O=C1NC(=O)C(c2c[nH]c3ccccc23)=C1c1c[nH]c2ccccc12` stands 25%; under `COc1ccc(Cl)cc1NC(=O)Nc1cc(C)nc2ccccc12`, 58%.
For the molecule `COc1ccc2c(c1)c(C1=C(c3c[nH]c4ccccc34)C(=O)NC1=O)cn2CCCN(C)C`, the residual activity came out at 27%.
Still for that read-out and setting: the same measure for `NCCNc1ncc(C(N)=O)c(Nc2cccc(C(F)(F)F)c2)n1`: 60%.
As to `CCCCc1c(-c2ccc(OC)cc2)[nH]c2nccnc12`, the residual activity turned out to be 80%.
With `COc1ccc(COc2ccc(Cc3cnc(N)nc3N)cc2OC)cc1`, the residual activity was determined as 112%.

Another experiment has as its target T2, Dual specificity tyrosine-phosphorylation-regulated kinase 2 (Homo sapiens) (UniProt Q92630).
T2 sequence (whole entry): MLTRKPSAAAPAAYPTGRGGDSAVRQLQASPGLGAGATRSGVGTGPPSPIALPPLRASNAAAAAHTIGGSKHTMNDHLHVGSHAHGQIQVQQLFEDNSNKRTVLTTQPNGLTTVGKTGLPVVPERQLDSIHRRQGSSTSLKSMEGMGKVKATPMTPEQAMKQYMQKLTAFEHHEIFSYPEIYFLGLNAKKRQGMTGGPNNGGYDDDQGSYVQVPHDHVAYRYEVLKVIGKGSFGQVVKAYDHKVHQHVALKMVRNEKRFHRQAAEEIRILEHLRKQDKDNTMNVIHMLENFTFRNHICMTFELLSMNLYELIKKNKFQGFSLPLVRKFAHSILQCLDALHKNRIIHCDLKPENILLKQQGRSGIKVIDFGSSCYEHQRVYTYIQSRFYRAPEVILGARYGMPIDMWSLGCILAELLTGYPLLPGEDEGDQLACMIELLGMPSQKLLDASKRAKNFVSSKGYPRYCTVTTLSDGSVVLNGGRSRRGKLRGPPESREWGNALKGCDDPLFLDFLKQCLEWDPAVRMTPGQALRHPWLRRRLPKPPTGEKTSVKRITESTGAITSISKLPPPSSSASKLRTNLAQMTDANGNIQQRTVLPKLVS
As to conditions: at 1 µM.
Consider `N#C/C(=C\c1ccc(O)c(O)c1)C(=O)NCc1ccccc1`, for which the residual activity was 87%.
The same measure, in the same setting: under `CC(C)c1nn(-c2c(Cl)cccc2Cl)c2nc(Cc3ccc(OCCO)cc3)[nH]c(=O)c12` stands 96%; under `O=C(NC(NC(=S)Nc1ccc(F)c([N+](=O)[O-])c1)C(Cl)(Cl)Cl)C(c1ccccc1)c1ccccc1` (stereo not drawn), 98%; under `O=C(c1ccccc1)c1ccc(N2CCOCC2)cc1O`, 100%.
Still for that read-out and setting: under `O=C(CCCc1ccc(-c2ccccc2F)cc1)Nc1ccc(O)cc1` stands 105%.
Consider `Cn1sc(=O)n(Cc2ccccc2)c1=O`, for which the residual activity was found to be 96%.
For `CC(C)[C@H](CO)Nc1nc(Nc2cc(N)cc(Cl)c2)c2ncn(C(C)C)c2n1`, the residual activity amounted to 94%.
The same measure, in the same setting: the same measure for `CCN1/C(=C/C(C)=O)Sc2ccc(OC)cc21`: 5%.

A further experiment has as its target T2, Dual specificity tyrosine-phosphorylation-regulated kinase 2 (Homo sapiens). As to conditions: at 10 µM.
Regarding `CN(C)S(=O)(=O)c1ccc2c(c1)/C(=C/c1cc3c([nH]1)CCCC3)C(=O)N2`, the residual activity was 91%.
Still for that read-out and setting: under `N#C/C(=C\c1ccc(O)c(O)c1)C(=O)NCc1ccccc1` stands 73%.
On the same count and under the same terms, the same measure for `CC(C)c1nn(-c2c(Cl)cccc2Cl)c2nc(Cc3ccc(OCCO)cc3)[nH]c(=O)c12`: 106%; for `O=C(NC(NC(=S)Nc1ccc(F)c([N+](=O)[O-])c1)C(Cl)(Cl)Cl)C(c1ccccc1)c1ccccc1` (stereo not drawn): 100%; for `CCCC(=O)Oc1ccc2[nH]c(C(=O)c3cc4ccccc4[nH]3)cc2c1`: 102%.
Same read-out and setting: the same measure for `O=C(c1ccccc1)c1ccc(N2CCOCC2)cc1O`: 93%; for `O=C(CCCc1ccc(-c2ccccc2F)cc1)Nc1ccc(O)cc1`: 91%.
`Cn1sc(=O)n(Cc2ccccc2)c1=O`: the residual activity worked out at 82%.
Same read-out and setting: the same measure for `CC(C)[C@H](CO)Nc1nc(Nc2cc(N)cc(Cl)c2)c2ncn(C(C)C)c2n1`: 74%; for `CCN1/C(=C/C(C)=O)Sc2ccc(OC)cc21`: -5%.
